Targets with a hit are over-represented here; the source holds about 8,800 in all. About 0.5% of all pairs of compound and target were hits.
How the values were obtained:
Experiment in all cases: log2 fold change, soluble protein after heating vs DMSO (PISA); higher = thermal stabilisation; K562 lysate, 10 uM; active = over 0.2 and 3.5 SD of the protein, either way, in both replicates (recomputed)
nilotinib = compound: Cc1cn(-c2cc(NC(=O)c3ccc(C)c(Nc4nccc(-c5cccnc5)n4)c3)cc(C(F)(F)F)c2)cn1 [nilotinib]
In short: (§1)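 Following dounce homogenisation of K562 pellets in PBS pH 7.4 with 1 mM MgCl2, crude extract at 1 mg/mL protein was incubated for 30 min with 10 μM compound. Aliquots were then heated for 3 min over 48°C-58°C and pooled, NP-40 was added to 0.5% at 4°C, and soluble protein was recovered as the supernatant at 21,000xg for 90 min. Channel-sum-equalised TMTpro 16plex LC-MS/MS quantified this protein. Each value, from duplicates, is a log-two fold change in thermal stability relative to solvent controls.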

[1] = compound: Cc1nc(Nc2n[nH]c3c2CN(C(=O)N[C@H](CN(C)C)c2ccccc2)C3(C)C)c2sccc2n1
In short: as §1

dasatinib = compound: Cc1nc(Nc2ncc(C(=O)Nc3c(C)cccc3Cl)s2)cc(N2CCN(CCO)CC2)n1 [dasatinib]
In short: as §1

[2] = compound: Cc1ncc(-c2ccnc(Nc3ccc(S(C)(=O)=O)cc3)n2)n1C(C)C
In short: as §1

[3] = compound: Cn1cc(-c2ccc3c(c2)CCN3C(=O)Cc2cccc(C(F)(F)F)c2)c2c(N)ncnc21
In short: as §1

quisinostat = compound: Cn1cc(CNCC2CCN(c3ncc(C(=O)NO)cn3)CC2)c2ccccc21 [quisinostat]
In short: as §1

tipifarnib = compound: Cn1cncc1[C@@](N)(c1ccc(Cl)cc1)c1ccc2c(c1)c(-c1cccc(Cl)c1)cc(=O)n2C [tipifarnib]
In short: as §1

[4] = compound: NC(=O)Nc1cc(-c2cccc(F)c2)sc1C(=O)N[C@H]1CCCNC1
In short: as §1

[5] = compound: NC(=O)c1cnc(N[C@@H]2CCCC[C@@H]2N)nc1Nc1cccc(-n2nccn2)c1
In short: as §1

[6] = compound: NC1(c2ccc(-c3nc4ccn5c(=O)[nH]nc5c4cc3-c3ccccc3)cc2)CCC1
In short: as §1

[7] = compound: NCC(=O)Nc1ccc(-n2nc(C(F)(F)F)cc2-c2ccc3c(ccc4ccccc43)c2)cc1
In short: as §1

vorinostat = compound: O=C(CCCCCCC(=O)Nc1ccccc1)NO [vorinostat]
In short: as §1

silmitasertib = compound: O=C(O)c1ccc2c(c1)nc(Nc1cccc(Cl)c1)c1ccncc12 [silmitasertib]
In short: as §1

[8] = compound: O=C1NC(=O)C(c2cnc3ccccn23)=C1c1cn2c3c(cc(F)cc13)CN(C(=O)N1CCCCC1)CC2
In short: as §1

entospletinib = compound: c1cn2cc(-c3ccc4cn[nH]c4c3)nc(Nc3ccc(N4CCOCC4)cc3)c2n1 [entospletinib]
In short: as §1

Measured: log2 fold change

NEDD8 (UniProt Q15843)
Sequence of UniProt Q15843 (Q15843 whole entry, looked up): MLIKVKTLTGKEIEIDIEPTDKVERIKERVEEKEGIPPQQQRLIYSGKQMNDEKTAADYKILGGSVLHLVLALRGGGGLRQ
inactive: nilotinib 0.004 | [1] -0.073 | dasatinib 0.027 | [2] 0.103 | [3] -0.034 | quisinostat 0.034 | tipifarnib 0.066 | [4] -0.038 | [5] -0.057 | [6] 0.018 | [7] -0.033 | vorinostat 0.195 | silmitasertib -0.12 | [8] 0.038 | entospletinib -0.082

NACC1 (UniProt Q96RE7)
Sequence of UniProt Q96RE7 (Q96RE7 whole entry, looked up): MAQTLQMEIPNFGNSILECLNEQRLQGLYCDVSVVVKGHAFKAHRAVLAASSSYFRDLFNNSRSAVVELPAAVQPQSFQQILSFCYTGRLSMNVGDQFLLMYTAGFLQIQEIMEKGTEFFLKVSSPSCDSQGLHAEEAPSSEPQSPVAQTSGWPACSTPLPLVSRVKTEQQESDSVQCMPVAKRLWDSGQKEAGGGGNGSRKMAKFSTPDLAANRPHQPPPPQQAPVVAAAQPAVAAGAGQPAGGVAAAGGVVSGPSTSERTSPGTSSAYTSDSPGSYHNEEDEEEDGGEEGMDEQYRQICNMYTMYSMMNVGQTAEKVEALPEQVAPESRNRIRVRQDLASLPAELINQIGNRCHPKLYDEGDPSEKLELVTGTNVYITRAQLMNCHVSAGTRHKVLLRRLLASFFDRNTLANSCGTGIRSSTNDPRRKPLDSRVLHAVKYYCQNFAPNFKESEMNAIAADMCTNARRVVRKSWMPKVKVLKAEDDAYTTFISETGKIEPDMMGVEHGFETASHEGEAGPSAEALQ
active: vorinostat -0.231
inactive: nilotinib -0.013 | [1] 0.031 | dasatinib -0.006 | [2] -0.007 | [3] 0.022 | quisinostat -0.024 | tipifarnib -0.008 | [4] -0.04 | [5] 0.022 | [6] 0.015 | [7] -0.014 | silmitasertib 0.024 | [8] -0.004 | entospletinib -0.036

NAA38 isoform 2 (UniProt Q9BRA0)
Sequence of UniProt Q9BRA0 (Q9BRA0 whole entry, looked up): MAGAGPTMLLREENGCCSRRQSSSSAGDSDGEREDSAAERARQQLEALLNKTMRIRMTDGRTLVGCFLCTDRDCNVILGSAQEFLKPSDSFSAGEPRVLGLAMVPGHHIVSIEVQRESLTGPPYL
inactive: nilotinib -0.024 | [1] 0.059 | dasatinib -0.014 | [2] -0.007 | [3] 0.001 | quisinostat 0.03 | tipifarnib -0.03 | [4] 0.027 | [5] 0.016 | [6] -0.019 | [7] -0.015 | vorinostat -0.088 | silmitasertib 0.009 | [8] 0.04 | entospletinib -0.035

MT-ND1 (UniProt P03886)
inactive: nilotinib -0.054 | [1] 0.005 | dasatinib 0.018 | [2] -0.074 | [3] 0.035 | quisinostat -0.094 | tipifarnib -0.125 | [4] 0.033 | [5] -0.024 | [6] -0.059 | [7] 0.002 | vorinostat 0.072 | silmitasertib 0.033 | [8] 0.015 | entospletinib 0.121

MSH6 (UniProt P52701)
Sequence of UniProt P52701 (P52701 whole entry, looked up): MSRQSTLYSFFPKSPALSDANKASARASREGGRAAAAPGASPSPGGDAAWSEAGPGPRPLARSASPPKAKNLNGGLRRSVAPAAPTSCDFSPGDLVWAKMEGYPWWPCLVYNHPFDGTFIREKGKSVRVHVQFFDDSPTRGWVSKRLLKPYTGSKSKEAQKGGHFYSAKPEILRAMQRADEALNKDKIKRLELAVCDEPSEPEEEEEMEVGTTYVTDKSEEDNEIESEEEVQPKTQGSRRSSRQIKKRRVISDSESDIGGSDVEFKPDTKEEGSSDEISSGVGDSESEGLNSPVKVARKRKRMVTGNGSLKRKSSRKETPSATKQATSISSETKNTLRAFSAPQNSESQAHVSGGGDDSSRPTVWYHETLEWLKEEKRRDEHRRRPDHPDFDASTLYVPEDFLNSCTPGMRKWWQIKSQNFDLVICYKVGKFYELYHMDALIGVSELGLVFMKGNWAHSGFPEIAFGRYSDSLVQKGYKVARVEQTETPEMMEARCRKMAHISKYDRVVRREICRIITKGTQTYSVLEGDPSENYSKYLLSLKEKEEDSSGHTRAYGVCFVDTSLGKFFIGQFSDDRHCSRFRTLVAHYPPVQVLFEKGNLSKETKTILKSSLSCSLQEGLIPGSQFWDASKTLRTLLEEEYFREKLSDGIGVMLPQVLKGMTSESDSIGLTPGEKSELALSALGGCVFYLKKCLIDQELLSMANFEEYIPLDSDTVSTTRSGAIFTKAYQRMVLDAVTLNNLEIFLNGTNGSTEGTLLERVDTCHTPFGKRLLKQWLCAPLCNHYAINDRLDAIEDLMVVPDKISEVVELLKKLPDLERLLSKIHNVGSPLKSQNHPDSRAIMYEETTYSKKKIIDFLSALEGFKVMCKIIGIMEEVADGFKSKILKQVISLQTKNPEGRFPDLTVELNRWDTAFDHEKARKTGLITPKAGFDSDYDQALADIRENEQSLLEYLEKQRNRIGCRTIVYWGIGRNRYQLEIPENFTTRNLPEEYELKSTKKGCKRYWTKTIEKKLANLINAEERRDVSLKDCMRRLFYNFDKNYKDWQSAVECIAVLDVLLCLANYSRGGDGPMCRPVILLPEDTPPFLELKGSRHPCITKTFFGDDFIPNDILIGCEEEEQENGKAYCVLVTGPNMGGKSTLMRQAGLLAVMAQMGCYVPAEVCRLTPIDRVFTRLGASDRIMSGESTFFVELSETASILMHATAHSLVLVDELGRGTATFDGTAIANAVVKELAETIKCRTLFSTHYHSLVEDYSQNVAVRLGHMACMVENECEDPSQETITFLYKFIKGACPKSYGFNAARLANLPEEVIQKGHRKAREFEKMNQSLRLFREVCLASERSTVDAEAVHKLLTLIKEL
active: vorinostat -0.287
inactive: nilotinib -0.005 | [1] 0.011 | dasatinib -0.073 | [2] -0.002 | [3] 0.03 | quisinostat -0.091 | tipifarnib -0.009 | [4] 0.072 | [5] 0.006 | [6] -0.045 | [7] 0.008 | silmitasertib 0.063 | [8] 0.016 | entospletinib -0.012

OSBP2 (UniProt Q969R2)
inactive: nilotinib -0.053 | [1] -0.038 | dasatinib -0.089 | [2] -0.025 | [3] -0.002 | quisinostat -0.184 | tipifarnib -0.053 | [4] 0.052 | [5] 0.075 | [6] 0.026 | [7] 0.025 | vorinostat 0.055 | silmitasertib -0.147 | [8] 0.023 | entospletinib -0.102

NEBL (UniProt O76041)
inactive: nilotinib -0.024 | [1] 0.019 | dasatinib 0.089 | [2] 0.032 | [3] -0.007 | quisinostat -0.045 | tipifarnib 0.008 | [4] -0.065 | [5] -0.018 | [6] -0.03 | [7] 0.056 | vorinostat 0.207 | silmitasertib 0.052 | [8] -0.026 | entospletinib -0.018

NUP133 (UniProt Q8WUM0)
inactive: nilotinib 0.023 | [1] -0.006 | dasatinib -0.026 | [2] 0.019 | [3] 0.056 | quisinostat -0.092 | tipifarnib -0.039 | [4] 0.006 | [5] 0.005 | [6] -0.016 | [7] 0.045 | vorinostat -0.195 | silmitasertib 0.052 | [8] 0.011 | entospletinib -0.033

OCRL (UniProt Q01968)
Sequence of UniProt Q01968 (Q01968 whole entry, looked up): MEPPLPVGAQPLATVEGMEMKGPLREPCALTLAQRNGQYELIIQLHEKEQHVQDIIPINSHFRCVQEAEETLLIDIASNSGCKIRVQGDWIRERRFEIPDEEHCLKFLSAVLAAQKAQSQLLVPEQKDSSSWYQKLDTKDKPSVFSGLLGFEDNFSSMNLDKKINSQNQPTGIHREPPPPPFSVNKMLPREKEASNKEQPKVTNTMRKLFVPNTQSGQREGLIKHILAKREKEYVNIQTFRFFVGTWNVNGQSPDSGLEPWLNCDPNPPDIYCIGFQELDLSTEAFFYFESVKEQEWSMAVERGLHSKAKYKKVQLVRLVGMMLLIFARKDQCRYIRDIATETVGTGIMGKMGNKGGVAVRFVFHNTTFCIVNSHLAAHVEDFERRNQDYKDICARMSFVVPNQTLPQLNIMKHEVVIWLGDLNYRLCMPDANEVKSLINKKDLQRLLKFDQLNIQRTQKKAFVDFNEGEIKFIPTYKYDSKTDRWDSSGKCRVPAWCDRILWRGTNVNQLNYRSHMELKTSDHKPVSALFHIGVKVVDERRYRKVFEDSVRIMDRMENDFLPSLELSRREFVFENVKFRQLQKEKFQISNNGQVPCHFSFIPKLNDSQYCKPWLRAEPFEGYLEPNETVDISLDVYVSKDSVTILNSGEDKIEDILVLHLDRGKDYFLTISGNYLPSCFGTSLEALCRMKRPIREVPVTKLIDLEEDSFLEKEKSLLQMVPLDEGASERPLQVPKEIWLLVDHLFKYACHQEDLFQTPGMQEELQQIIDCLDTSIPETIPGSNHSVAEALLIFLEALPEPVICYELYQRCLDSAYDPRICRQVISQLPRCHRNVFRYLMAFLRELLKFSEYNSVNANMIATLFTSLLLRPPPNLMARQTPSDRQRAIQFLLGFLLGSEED
inactive: nilotinib -0.095 | [1] 0.083 | dasatinib -0.044 | [2] -0.051 | [3] 0.053 | quisinostat -0.089 | tipifarnib 0.048 | [4] -0.018 | [5] -0.012 | [6] 0.024 | [7] 0.134 | silmitasertib 0.032 | [8] 0.019 | entospletinib -0.032
active: vorinostat -0.43

NOSTRIN (UniProt Q8IVI9)
active: vorinostat -0.27
inactive: nilotinib -0.015 | [1] -0.02 | dasatinib -0.022 | [2] 0.03 | [3] 0.01 | quisinostat -0.031 | tipifarnib -0.008 | [4] 0.01 | [5] -0.018 | [6] 0.064 | [7] -0.083 | silmitasertib 0.028 | [8] 0.019 | entospletinib 0.018

NPM3 (UniProt O75607)
Sequence of UniProt O75607 (O75607 whole entry, looked up): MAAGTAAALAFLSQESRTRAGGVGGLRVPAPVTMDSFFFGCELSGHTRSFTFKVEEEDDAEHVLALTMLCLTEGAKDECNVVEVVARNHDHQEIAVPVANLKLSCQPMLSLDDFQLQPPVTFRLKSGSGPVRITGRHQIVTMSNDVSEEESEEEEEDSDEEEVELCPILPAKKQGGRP
inactive: nilotinib -0.039 | [1] -0.012 | dasatinib 0.065 | [2] 0.049 | [3] 0.024 | quisinostat -0.024 | tipifarnib -0.027 | [4] 0.019 | [5] 0.03 | [6] -0.029 | [7] -0.049 | vorinostat -0.012 | silmitasertib 0.021 | [8] -0.019 | entospletinib -0.037

PAXBP1 (UniProt Q9Y5B6)
Sequence of UniProt Q9Y5B6 (Q9Y5B6 whole entry, looked up): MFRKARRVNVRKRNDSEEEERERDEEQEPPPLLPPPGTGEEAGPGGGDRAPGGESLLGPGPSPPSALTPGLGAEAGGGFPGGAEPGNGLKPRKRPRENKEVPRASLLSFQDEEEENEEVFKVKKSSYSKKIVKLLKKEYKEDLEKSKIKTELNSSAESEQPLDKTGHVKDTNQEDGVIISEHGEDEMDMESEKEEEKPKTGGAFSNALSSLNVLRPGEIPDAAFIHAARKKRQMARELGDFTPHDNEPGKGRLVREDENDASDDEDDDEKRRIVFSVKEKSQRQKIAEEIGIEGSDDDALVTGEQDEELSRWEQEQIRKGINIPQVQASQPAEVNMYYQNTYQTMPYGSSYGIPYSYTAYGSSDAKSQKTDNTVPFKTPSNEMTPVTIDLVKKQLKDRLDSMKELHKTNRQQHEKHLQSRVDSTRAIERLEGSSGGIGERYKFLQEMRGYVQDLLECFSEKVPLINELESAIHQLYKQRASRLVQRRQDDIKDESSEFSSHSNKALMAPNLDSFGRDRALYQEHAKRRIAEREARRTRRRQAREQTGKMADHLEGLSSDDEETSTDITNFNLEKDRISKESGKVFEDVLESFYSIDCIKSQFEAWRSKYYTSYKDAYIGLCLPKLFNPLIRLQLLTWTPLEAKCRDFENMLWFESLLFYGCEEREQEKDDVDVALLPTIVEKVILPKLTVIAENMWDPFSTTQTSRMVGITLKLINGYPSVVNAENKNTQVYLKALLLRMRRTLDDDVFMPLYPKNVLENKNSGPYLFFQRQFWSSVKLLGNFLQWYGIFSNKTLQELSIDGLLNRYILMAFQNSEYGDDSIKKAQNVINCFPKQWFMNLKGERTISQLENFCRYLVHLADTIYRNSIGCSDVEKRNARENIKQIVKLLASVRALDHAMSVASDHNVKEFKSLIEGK
inactive: nilotinib -0.014 | [1] 0.012 | dasatinib -0.046 | [2] 0.011 | [3] 0.024 | quisinostat -0.041 | tipifarnib -0.008 | [4] 0.031 | [5] 0.023 | [6] -0.006 | [7] 0.02 | vorinostat -0.146 | silmitasertib -0.019 | [8] -0.02 | entospletinib -0.043

MTHFD1L (UniProt B7ZM99)
active: vorinostat -0.408
inactive: nilotinib -0.017 | [1] 0.028 | dasatinib -0.061 | [2] 0.002 | [3] 0.046 | quisinostat -0.055 | tipifarnib -0.01 | [4] 0.074 | [5] 0.019 | [6] -0.017 | [7] 0.031 | silmitasertib 0.07 | [8] 0.045 | entospletinib -0.02

MTFP1 (UniProt Q9UDX5)
Sequence of UniProt Q9UDX5 (Q9UDX5 whole entry, looked up): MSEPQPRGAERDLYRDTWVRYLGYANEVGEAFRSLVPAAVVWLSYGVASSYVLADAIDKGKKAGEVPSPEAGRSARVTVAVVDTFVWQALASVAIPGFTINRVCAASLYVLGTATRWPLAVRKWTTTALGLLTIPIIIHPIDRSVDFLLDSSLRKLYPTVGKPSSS
inactive: nilotinib 0.044 | [1] -0.021 | dasatinib 0.069 | [2] 0.043 | [3] 0.008 | quisinostat 0.133 | tipifarnib -0.014 | [4] 0.02 | [5] -0.103 | [6] -0.004 | [7] -0.04 | vorinostat 0.102 | silmitasertib -0.007 | [8] 0.02 | entospletinib -0.009

NAP1L5 (UniProt Q96NT1)
Sequence of UniProt Q96NT1 (Q96NT1 whole entry, looked up): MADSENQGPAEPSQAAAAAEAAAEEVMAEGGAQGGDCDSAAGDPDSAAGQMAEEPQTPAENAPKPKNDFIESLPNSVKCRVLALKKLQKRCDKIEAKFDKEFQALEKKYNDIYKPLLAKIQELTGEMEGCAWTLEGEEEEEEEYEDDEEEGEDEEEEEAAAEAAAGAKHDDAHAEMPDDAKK
inactive: nilotinib -0.008 | [1] -0.053 | dasatinib 0.024 | [2] 0.045 | [3] 0.01 | quisinostat 0.068 | tipifarnib 0.054 | [4] -0.05 | [5] -0.049 | [6] 0.005 | [7] 0.023 | vorinostat 0.059 | silmitasertib 0.033 | [8] -0.049 | entospletinib 0.071

NFKBIE (UniProt O00221)
Sequence of UniProt O00221 (O00221 whole entry, looked up): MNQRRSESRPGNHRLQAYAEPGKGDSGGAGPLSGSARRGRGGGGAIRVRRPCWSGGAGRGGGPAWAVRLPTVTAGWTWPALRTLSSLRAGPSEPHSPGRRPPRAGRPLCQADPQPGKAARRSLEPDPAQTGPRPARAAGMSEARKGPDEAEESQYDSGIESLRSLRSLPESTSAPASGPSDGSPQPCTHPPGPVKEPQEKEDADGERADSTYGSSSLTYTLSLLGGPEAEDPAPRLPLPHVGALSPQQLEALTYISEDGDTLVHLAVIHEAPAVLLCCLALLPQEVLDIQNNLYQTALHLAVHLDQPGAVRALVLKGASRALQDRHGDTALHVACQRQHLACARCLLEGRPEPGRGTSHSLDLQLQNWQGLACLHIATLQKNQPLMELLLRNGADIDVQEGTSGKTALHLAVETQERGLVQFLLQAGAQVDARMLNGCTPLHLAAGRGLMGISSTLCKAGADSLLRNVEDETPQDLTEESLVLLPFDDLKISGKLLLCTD
inactive: nilotinib -0.074 | [1] 0.014 | dasatinib -0.053 | [3] 0.002 | quisinostat -0.004 | tipifarnib -0.112 | [4] 0.025 | [5] 0.061 | [6] -0.024 | [7] -0.08 | vorinostat 0.005 | silmitasertib 0.114 | [8] -0.017 | entospletinib -0.036
active: [2] 0.424

NFATC2 (UniProt Q13469)
inactive: nilotinib -0.001 | [1] -0.052 | dasatinib -0.033 | [2] 0.061 | [3] -0.001 | quisinostat -0.133 | tipifarnib -0.021 | [4] 0.024 | [5] -0.025 | [6] -0.023 | [7] 0.02 | silmitasertib 0.021 | [8] 0.044 | entospletinib -0.062
active: vorinostat -0.411

Source: the supplement of paper PMC10849652
